# From PubChem
# HT1080 IDH1KD tx – kills HT-1080 cells with IDH1 knockdown; Potency, µM (series often up to 46.1 µM), inactives show at the top dose activity, negative = toxicity, most hits filed as cytotoxic; HT-1080 IDH1 knockdown viability, ATP luminescence, 48 h; actives 2% (n = 360,000); AID 686971;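 also: potency is read from the fitted curve at half-maximal effect; 0% = DMSO wells and -100% = cell-free medium wells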
#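 Knockdown cells (IDH1KD HT-1080) received compounds 2 h after plating at 750 cells/well and were kept 48 h at 37 °C in 5% FBS RPMI. A CellTiter-Glo luminescence read gave % activity for curve fitting.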
# DT40 TDP1 no CPT – qHTS for Inhibitors of human tyrosyl-DNA phosphodiesterase 1 (TDP1): qHTS in cells in absence of CPT | DT40 Tdp1-/- hTDP1 cells, no CPT, ATP luminescence, 48 h | Potency, µM (highest dose often 46.2 µM), for inactives: at the top dose activity change, negative = growth inhibition, actives largely listed as inhibitors | actives 15% (n = 420,000); also: potency is read from the fitted curve at half-maximal effect; nearly all actives have a fitted effect of over 55% in size
#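 Cells were dispensed at 400 per well, compounds added by pin tool, plates incubated ≥48 hr at 37 °C, then CellTiter-Glo added for 30 min at room temperature before luminescence reading. Line: DT40 Tdp1-/- complemented with hTDP1; camptothecin omitted.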
# IL1B secr inh – inhibitors of inflammasome signaling (IL-1 beta secretion); activity change, % at 57.5 µM; actives 4.7% (n = 360,000); THP-1 LPS/ATP IL-1B secretion, AlphaLISA, 16 h; active compounds read low; in the data active = activity change below about -50%; inconclusive = mostly about -30% to -49%
#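 THP-1 cells pretreated 1 hr with compounds (up to 57.5 uM final), then stimulated with LPS (250 ng/mL final) plus ATP (1.25 mM final); secreted IL-1B measured by AlphaLISA after 16 hr, decreased signal indicating inhibition.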
# TDP1 cell CPT – growth inhibition of DT40 Tdp1-/-;hTDP1 cells with camptothecin (screen for TDP1 inhibitors); chicken DT40 Tdp1-/-;hTDP1 cells + 20 nM CPT, ATP luminescence, 48 h; Potency, µM (series often up to 46.2 µM), without a hit: at the highest dose activity change, negative = growth inhibition, most hits filed as inhibitors; actives 12% (n = 420,000); also: potency is read from the fitted curve at half-maximal effect; nearly all actives have a fitted effect of over 55% in size
#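 Cell growth measured by CellTiter-Glo luminescence after a minimum 48 h, 37 C compound exposure with 20 nM CPT in Tdp1-knockout DT40 cells stably expressing hTDP1, seeded 400/well; qHTS titration format.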
# HT1080NT lethal – kills 2HG-producing HT-1080-NT fibrosarcoma cells; HT-1080-NT fibrosarcoma viability, CellTiter-Glo ATP luminescence, 48 h; Potency, µM (titrated, usually from 46.1 µM), inactives show top-dose activity, negative = less viability, actives largely listed as cytotoxic; actives 1.6% (n = 360,000);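 also: NT is the 2HG producing partner of a matched IDH1 knockdown line; potency is read from the fitted curve at half-maximal effect; 0% = DMSO-treated cells and -100% = media-only wells without cells; nearly all actives have a fitted effect of over 55% in size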
#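 Read-out is CellTiter-Glo luminescence after 10 minutes at room temperature, following 48 hours' compound treatment of HT-1080-NT cells (750 cells/well, RPMI, 5% FBS, 37 degrees C).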
# uPA surface inh – blocks generation of uPA at the cell surface; cell surface uPA generation assay, qHTS; Potency, µM (highest dose often 38.3 µM), inactives show at the highest dose activity change, negative = inhibition, hits mostly inhibitors; AID 540303; actives 0.31% (n = 330,000); active = well fitted inhibition curve with a large enough effect; inconclusive = small, poorly fitted or top-dose-only effect; inactive = no such curve, though single readings can be large or run the other way; tested in mouse RAW 264.7 cells; also: potency is read from the fitted curve at half-maximal effect; nearly all actives have a fitted effect of over 55% in size
# The depositor's hits bear a star; i = inactive; ? = inconclusive; · = not tested or not shown; ! = not active in a repeat; [ ] = dose if it differs, or a comment. Compounds with a hit are over-represented: about 19% of the library has one in this group of screens. Unless noted, calls follow the shape of the dose curve; as a rule, active = well fitted curve in the direction sought with a large enough effect; inconclusive = small, poorly fitted or top-dose-only effect, or another doubt; inactive = no such curve, though single readings can be large; an effect the other way counts as inactive or inconclusive. Unless noted, % is scaled to controls: 0 for no effect and ±100 for the full control effect.
SMILES,HT1080 IDH1KD tx,DT40 TDP1 no CPT,IL1B secr inh,TDP1 cell CPT,HT1080NT lethal,uPA surface inh
CN(CC(=O)NC(=O)NCc1ccco1)Cc1nc2ccccc2c(=O)[nH]1,11µM*,1.6µM*,0,4.6µM*,?,7%
CCOC(=O)c1ccc(-n2c(C)nc3c(cnn3-c3ccc(Cl)cc3)c2=O)cc1,13%,5.8µM*!,38,8.2µM*!,17%,0%
COc1ccccc1N1CCN(C(=O)c2cc3n(n2)C(C(F)(F)F)CC(c2ccco2)N3)CC1 (configuration not stated),-10%,18µM*,-15,15µM*,-7%,-6%
CC(C)N(C(=O)N1CCN(c2ccnc3cc(Cl)ccc23)CC1)C(C)C,-21%,9.2µM*,-84*,12µM*,-21%,1%
COc1ccccc1CNC(=O)c1cc(-c2cccnc2)nc2ccccc12,-12%,?,15,?,-4%,0%
COc1ccc(CNC(=O)C2CCC(=O)N(CCCN3CCCC3=O)C2)c(OC)c1 (configuration not stated),16%,21%,4,-3%,12%,0%
O=C(NCCc1nc2ccccc2n1CCCOc1ccccc1)C1CCCCC1,·,11µM*,·,10µM*,·,·
COc1ccc(N(CC(=O)N2CCc3ccccc32)S(=O)(=O)c2c(C)n[nH]c2C)cc1,-4%,?,-54*,-29%,-1%,-4%
OC[C@@H]1CN(Cc2ccco2)C[C@H](n2cnc3c(Nc4ccccc4)ncnc32)O1,0%,-21%,1,?,28%,·
COc1ccc(-c2cccc(NS(=O)(=O)c3ccc(NC(C)=O)cc3)c2)nn1,·,15µM*,·,18µM*,·,·
CCn1cc(C(=O)NCCCN(CC(C)C)CC(C)C)c(=O)c2cc(S(=O)(=O)N3CCOCC3)ccc21,3%,12%,-16,-2%,-1%,2%
O=C(CCSc1nnc2ccc3ccccc3n12)Nc1ccc(F)cc1,?,?,-1,?,?,-4%
CCCCNC(=O)C1(C)CCCCN1C(=O)c1c(Cl)cccc1Cl (configuration not stated),6%,13µM*,21,?,?,·
CCN1CCN(C(=O)c2cc3c(=O)n(C)c4ccccc4c3n2C)CC1,-12%,-9%,-6,6%,1%,-8%
COc1ccc(NC(=O)COc2ccc(S(=O)(=O)NC3CCCCC3)cc2)c(OC)c1,·,16µM*,·,15µM*,·,·
COC(=O)C/C(C)=N/Nc1ccc(S(=O)(=O)N2CCCC2)cc1[N+](=O)[O-],0%,-19%,11,-6%,7%,3%
Cc1ccc(Nc2nc(N)c([N+](=O)[O-])c(N3CCOCC3)n2)cc1C,-1%,21µM*,-3,23µM*,-2%,9%
CCN(CC)CCC12CC(C)OC1=Nc1ccccc1NC2=O (configuration not stated),3%,-4%,37,-11%,24%,·
Cc1ccc(N2CC(c3nnc(NC(=O)c4ccco4)s3)CC2=O)cc1C (configuration not stated),·,-19%,·,?,·,·
CSCCC(=O)N(C)CC1CCN(CCc2cccc(C(F)(F)F)c2)CC1,3%,-13%,-13,-6%,4%,-1%
CC1=NN(C(=O)Cn2ccc([N+](=O)[O-])n2)C(O)(C(F)(F)F)C1 (configuration not stated),6%,5.8µM*,i,5.8µM*,9%,6%
CCCC1CC(=O)NC1(C(=O)OCC)C(=O)OCC (configuration not stated),13%,0%,-20,8%,8%,1%
Cc1cn([C@H]2C[C@H](O)[C@@H](CNCc3cnc(N4CCOCC4)s3)O2)c(=O)[nH]c1=O,7%,9%,16,-28%,9%,·
C/C(=N/NS(=O)(=O)c1ccc(Br)cc1)c1cccc(NC(=O)C2CC2)c1,1%,-6%,-1,-17%,-2%,·
CS(=O)(=O)N(CC(=O)N1CCCC1)Cc1ccc(Cl)c(Cl)c1,-1%,?,3,-29%,4%,19%
SMILES,HT1080 IDH1KD tx,DT40 TDP1 no CPT,IL1B secr inh,TDP1 cell CPT,HT1080NT lethal,uPA surface inh
Cc1ccc(-n2cccn2)c(CN2CCCC(CNC(=O)c3ccc(F)cc3)C2)c1 (configuration not stated),-28%,12µM*,-3,?,?,4%
O=C(c1cc(-c2ccccc2)n[nH]1)N1CCc2c([nH]c3ccccc23)C1c1ccccn1 (configuration not stated),?,21µM*,-65*,18µM*,?,-8%
COc1ccc(C(=O)N2CCN(C(=O)c3cc(OC)c(OC)c(OC)c3)CC2)cc1,8%,-4%,0,11%,9%,-4%
COc1ccc(C2Nc3ccccc3NC3=C2C(=O)CC(C)(C)C3)cc1 (configuration not stated),-14%,20%,-8,-27%,-7%,?
CSc1c(CC(=O)Nc2ccccc2)n(C)c2ccccc12,-26%,?,18,15µM*,-22%,?
Cc1ccc(NC(=O)CSc2ncc3c(n2)-c2ccc(Cl)cc2N(C)S3(=O)=O)cc1F,·,?,·,23µM*,·,·
Cc1cc(C=C2C(=O)c3ccccc3C2=O)c(C)n1-c1cccc(C(=O)O)c1,1%,?,16,?,4%,-14%
Cc1[nH]c2ccccc2c1/C=C/c1ccc2ccccc2n1,·,-111%,·,?,·,·
COc1ccc(N=Cc2nc(-c3ccco3)oc2O)cc1,?,29µM*,-22,?,-4%,3%
COc1ccc(-c2csc3ncnc(Nc4ccc(OC)c(OC)c4)c23)cc1,·,8.2µM*,·,?,·,·
O=[N+]([O-])c1ccccc1S(=O)(=O)N1CCN(c2ccccc2)CC1,-1%,-2%,-13,-5%,-1%,-32%
COc1ccc(Cl)cc1C(=O)Nc1ccc(NC(=O)C(C)C)cc1,?,18µM*,-60*,18µM*,-17%,-4%
O=C1OCCOC2CCCc3oc(C4=CCCCC4)c1c32 (configuration not stated),0%,-11%,32,-11%,10%,·
CN(Cc1ccco1)c1ncnc2ccc(-c3ccc4c(c3)OCO4)cc12,·,16µM*,·,18µM*,·,-15%
O=C(CNc1ccccc1F)Nc1cc(S(=O)(=O)N2CCCCC2)ccc1Cl,-1%,-27%,10,-30%,-14%,-19%
Cc1cc(OCCOCCNC(C)C)cc(C)c1Cl,?,18µM*,-28,18µM*,?,-6%
